From PubChem BioAssay
MITF inh: inhibitors of human MITF. AlphaScreen MITF homodimerization, bead proximity signal. inhibition, % at 2.6 µM. 650,000 compounds, 0.91% hits; in the data active means inhibition above about 50%;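 further: 0% = vehicle wells with protein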
GPR151 ag: human GPR151 activation; PathHunter beta-arrestin GPR151 cells, luminescence; activation, % at 11.2 µM; 650,000 compounds, 1% hits; AID 1508602; in the data active means activation above about 4.9%;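 further: 0% = median of compound wells and 100% = cells with positive control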
TEAD-YAP inh: TEAD-YAP interaction inhibition; HEK-TIYL cells, TEAD-Gal4/YAP UAS-luciferase luminescence; inhibition, % at 9.12 µM; 640,000 compounds, 1.4% hits; AID 1259422; in the data active means inhibition above about 32%;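 further: 0% = median of test compound wells and 100% = reference inhibitor wells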
FBW7 act: human FBW7 E3 ligase activation, primary screen | normalized activity (activation), % at 26.1 µM | AlphaScreen FBW7–phospho-cyclin E peptide binding, activator screen | 650,000 compounds, 0.13% hits | Q969H0; in the data active means normalized activity above about 1.9%;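 further: purified mutant Fbw7 with reduced substrate affinity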
Target sequence (Q969H0 whole entry, looked up): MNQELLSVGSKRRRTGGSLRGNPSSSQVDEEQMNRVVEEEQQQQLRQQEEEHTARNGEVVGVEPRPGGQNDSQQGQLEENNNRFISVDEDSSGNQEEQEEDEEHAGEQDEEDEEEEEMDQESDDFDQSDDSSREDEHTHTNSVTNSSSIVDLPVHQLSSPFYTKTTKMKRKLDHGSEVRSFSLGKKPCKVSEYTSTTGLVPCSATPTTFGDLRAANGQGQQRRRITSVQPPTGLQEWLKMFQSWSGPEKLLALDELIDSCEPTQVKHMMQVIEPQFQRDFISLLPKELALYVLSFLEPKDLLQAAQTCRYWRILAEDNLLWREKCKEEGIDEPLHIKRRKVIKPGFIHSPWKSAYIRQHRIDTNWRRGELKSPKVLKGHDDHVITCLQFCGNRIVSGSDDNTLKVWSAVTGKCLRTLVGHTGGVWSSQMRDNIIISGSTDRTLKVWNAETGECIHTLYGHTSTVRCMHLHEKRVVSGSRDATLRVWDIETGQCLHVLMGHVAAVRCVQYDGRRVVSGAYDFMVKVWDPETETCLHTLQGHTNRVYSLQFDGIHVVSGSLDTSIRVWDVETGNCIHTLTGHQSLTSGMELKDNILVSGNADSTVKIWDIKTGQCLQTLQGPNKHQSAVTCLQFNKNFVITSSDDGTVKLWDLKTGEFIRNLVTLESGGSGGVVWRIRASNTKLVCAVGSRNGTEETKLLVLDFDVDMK
Numbers without * were called inactive. A selection: hits, their analogues and other compounds. The true share with any hit is near 3.4%.

SMILES	MITF inh	GPR151 ag	TEAD-YAP inh	FBW7 act
CN(C)c1ccc(CC(=O)c2nc3ccccc3s2)cc1	10	-2	34*	0
Nc1ccc(OCc2ccc(COc3ccc(N)cc3)cc2)cc1	-116	1	21	17*
CCOP(=O)(OCC)C(Nc1ccc(C(C)C)cc1)c1ccc([N+](=O)[O-])cc1 (stereo not given)	-4	0	1	0
CCOC(=O)c1oc2ccccc2c1NC(=O)c1ccccc1C	11	0	-2	0
Fc1ccccc1N=c1oc2ccccc2cc1-c1nc2ccccc2[nH]1	-13	-10	40*	0
CCNc1nc(NCC)n2c(SCC(=O)Nc3cc(=O)n(C)c(=O)n3C)nnc2n1	73*	0	-3	0
CN1CCN(c2cc(-c3ccccn3)nc(-c3ccccn3)n2)CC1	112*	2	32	-1
Cc1c(C(=O)O)cccc1-c1ccc(/C=C(\C#N)C(=O)NCc2ccco2)o1	24	-1	-21	0
CCOC(=O)c1ccccc1NS(=O)(=O)c1ccc(OCC)cc1	-15	-2	48*	0
NC(=O)NN1C(=O)/C(=C/c2ccco2)SC1=S	69*	0	-2	-1
CCC[n+]1c(/C=C2\Sc3ccccc3N2CC)ccc2ccccc21	7	4	88*	0
O=C1N[C@@H](CC2CCCCC2)C(=O)N2CCN(C(=O)c3cc(F)c(F)cc3F)C[C@H]12	5	0	2	0
COC(=O)c1ccc(Br)c(S(=O)(=O)N2CCCCC2)c1	13	-1	7	1.9*
Cc1cc(N2CCCC2)nc(Nc2ccc(NS(=O)(=O)c3ccc(F)cc3)cc2)n1	0	0	57*	0
O=C(CCl)NCCOc1ccccc1	-9	0	36*	0
CCC(=O)Nc1sc(C(=O)NC2CCCCC2)c(C)c1C(=O)OC	-16	0	37*	0
COc1ccc(-c2nc(NCCCN3CCCC3=O)c3ncn(-c4ccccc4)c3n2)cn1	-1	3	55*	0
Cc1nc2nc[nH]n2c(=O)c1CCC(=O)NCCCc1ccccc1	-13	0	0	0
O=c1c2cc3c(=O)n(-c4ncccn4)c(=O)c3cc2c(=O)n1-c1ncccn1	10	0	9	0
COC(=O)c1ccc(N2C(=O)c3ccc([N+](=O)[O-])cc3C2=O)cc1	-10	-1	-4	0
COc1ccccc1N1CCN(C2CCCN(C3CCC3)C2)CC1 (stereo not given)	12	1	-2	0
CCC(C)CNC(=O)C1CCN(C2CCN(Cc3cccc(C)n3)CC2)CC1 (stereo not given)	-6	3	7	1
Cc1ccc(S(=O)(=O)NCC(c2ccc3c(c2)CCCN3C)N2CCOCC2)cc1C (stereo not given)	-1	-1	-4	0
CC(=O)Nc1cc(F)cc(-c2ccnc(Nc3ccc(-n4nc(C)nc4C)cc3)n2)c1	9	0	45*	0
CC(C)NCCCOc1ccc(Cl)cc1Br	14	-1	32*	0
SMILES	MITF inh	GPR151 ag	TEAD-YAP inh	FBW7 act
Cc1ccc(C=Nc2ccccc2C(N)=O)s1	4	0	36*	0
CCOC(=O)c1c(NC(=O)CN2CCOCC2)sc(C)c1C	1	1	5	0
Cc1ccccc1/C=C1\SC(=S)N(C(C)C(=O)O)C1=O (stereo not given)	1	-1	-1	0
O=C(Nc1cccc(-c2nc3ccccc3[nH]2)c1)c1cccc2nccnc12	1	2	34*	0
CCOc1ccc(NCC(O)Cn2c(C)c(C)c3ccccc32)cc1 (stereo not given)	47	-2	11	0
CCCN1CCC2(CCC(CNC(=O)c3ccn(C)n3)O2)CC1 (stereo not given)	-3	0	6	0
CCCn1c(N)c(C(=O)COc2cc(F)ccc2[N+](=O)[O-])c(=O)[nH]c1=O	-5	2	4	0
COc1ccc(-c2nc(Nc3cc(OC)c(OC)c(OC)c3)nc(OC)n2)cc1	-2	-1	45*	0
O=C1CCCN1CCCNc1nc(NCCN2CCOCC2)c2ncn(-c3ccsc3)c2n1	16	0	43*	0
COc1ccc(-n2nc3ccc(NC(=O)c4ccc(-c5ccc([N+](=O)[O-])cc5C)o4)cc3n2)cc1	7	-1	6	0
CCOc1ccccc1Nc1nc(-c2c(C)nc3ccccn23)cs1	0	0	7	0
Cc1cc(-c2nc3ccccc3s2)ccc1N	3	-8	81*	0
COC(=O)CCCN1C(=O)/C(=C\c2ccc3c(c2)OCO3)SC1=S	9	-1	59*	0
O=C(Cc1ccc2c(c1)OCCCO2)c1ccc(O)cc1O	3	2	61*	0
CCc1cccc(NS(=O)(=O)c2ccc3c4c2CC(=O)N4CC(C)S3)c1 (stereo not given)	-3	0	36*	0
CCOC(=O)c1cnc2c(Cl)cccc2c1NCc1ccco1	-10	-1	-8	0
C=CCNC(=O)/C(=C\c1ccc(OC)cc1)NC(=O)c1ccccc1Cl	11	1	5	1
CC(C)Oc1ccc(C(=O)NCCCCCC(=O)O)cc1	5	0	39*	1
COc1ccc(/C=N/NC(=O)c2cc(-c3ccc(OC)cc3)n[nH]2)cc1	4	-1	33*	0
O=c1[nH]c(/C=C\c2ccc(O)c(O)c2)nc(O)c1[N+](=O)[O-]	85*	-1	2	1
Cc1[nH]c2ccccc2c1/C=N/NC(=O)c1ccccc1O	15	0	-10	0
CCCNC(=O)CCn1nc(-c2ccc(C)cc2)c2ccccc2c1=O	17	0	2	0
COc1ccc(/C=C(/C#N)c2cccc([N+](=O)[O-])c2)c(OC)c1	15	-1	8	0
Cc1ccc(N2C(=O)/C(=C/c3ccco3)C(=O)NC2=S)cc1	-15	1	-6	0
Cc1cccn2c(=O)c3cc(C#N)c(=O)n(-c4cccc(Cl)c4)c3nc12	-1	0	11	0
COc1ccccc1N1CCN(C(=O)c2cccc(Cl)c2)CC1	-4	0	21	0
COc1cc(C2Nc3ccc(C(=O)c4ccccc4)cc3NC3=C2C(=O)CC(C)(C)C3)ccc1O (stereo not given)	-1	0	41*	0
CCNc1nc(NCC)n2c(SCC(=O)Nc3cccc(Cl)c3C)nnc2n1	76*	1	4	0
